# Assay results published in PubChem BioAssay AID504843 (Broad Institute, 2011).
# Hit rate of the full screen: of about 1,200 compounds, about 360 (30%) were called active. No rule for the calls is given here. The list is a sample of the results. Entries that show only a call come without a potency. Potency and affinity values are given separately.
# Assay: antibacterial activity by ATP level – BacTiter-Glo luminescence, cherry-picked samples, counter-screen, dose response (AID 504843);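 also: growth measured after 8 h incubation at 30 °C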
# Conditions: bacterial growth; series mostly up to 15 µM
row,Structure (SMILES),outcome
1,COc1cccc(NC(=O)c2ccc3c(SCC(=O)O)c4c(nc3c2)CCCC4)c1,inactive
2,CC(=O)Nc1cccc(Oc2nc(C(F)(F)F)nc3ccccc23)c1,inactive
3,Cc1ccc(OCCOCCNC(C)(C)C)c([N+](=O)[O-])c1,inactive
4,N#Cc1ccccc1CSc1ccccn1,inactive
5,CC(CN1CCOCC1)(NS(=O)(=O)c1ccccc1)c1ccccc1 (stereo unspecified),inactive
6,O=C(CNC1CCCCCC1)Nc1ccccc1N1CCCCC1,inactive
7,O=C(CNC1CCCCC1)Nc1cc(S(=O)(=O)N2CCOCC2)ccc1Cl,inactive
8,O=C(NCCOC(=O)c1cccs1)c1cccnc1,inactive
9,COc1ccc(OC)c(-n2c(SCC(=O)N3CCc4ccccc43)nc3c(c2=O)SCC3)c1,inactive
10,Fc1cccc(NC(=S)NCCCN2CCOCC2)c1,inactive
11,O=C1CCCN1Cc1ccccc1,inactive
12,O=C(Cn1nc(C(=O)O)c2ccccc2c1=O)NCc1ccco1,inactive
13,N#C/C(=C(/O)CN1CCN(c2ccccc2F)CC1)c1nc(-c2ccc(Cl)cc2)cs1,inactive
14,C[C@@H]1CN([C@H](C)CO)C(=O)c2cc(NS(=O)(=O)c3cccs3)ccc2O[C@H]1CN(C)Cc1ccccc1,inactive
15,COc1cc(/C=N/NC(=O)c2ccccn2)ccc1OC(=O)c1ccc(Br)cc1,inactive
16,C(=N\Nc1ccccn1)/c1ccc(N2CCOCC2)cc1,inactive

row,Structure (SMILES),outcome
1,Cn1c(Cn2c(=O)sc3ccccc32)nnc1SCc1ccccc1F,inactive
2,CCCCCCc1ccc(N2C[C@H](Cc3ccccc3)[C@@H](CC(=O)NCc3ccc(OC)cc3)C2=O)cc1,inactive
3,CCCC(=O)c1c[nH]c(C(=O)N2CCOCC2)c1,inactive
4,CCCNC(=O)COc1coc(CN2CCN(c3ccccc3F)CC2)cc1=O,inactive
5,CCCc1[nH]nc2c1C(c1ccc(OC(=O)c3ccco3)cc1)C(C#N)=C(N)O2 (stereo unspecified),inactive
6,CC(=O)c1ccc([C@H]2C[C@@]34CN(C(=O)OC(C)(C)C)S(=O)(=O)[C@H]3C[C@H]2O4)cc1,inactive
7,CCOC(=O)CSc1nnc(CNC(=O)c2ccc([N+](=O)[O-])cc2)n1C,inactive
8,NC(=O)c1cc2ccc(O)cc2oc1=Nc1ccccc1,inactive
9,Cc1ccc(NCc2nnc3n2CCCCC3)c(C)c1,inactive
10,C[C@H](NS(=O)(=O)c1ccc(Cl)c(Cl)c1)C(=O)OCc1cc(=O)n2cc(Br)ccc2n1,inactive
11,Cc1ccc(NC(=S)NC(=O)c2ccc(F)cc2)cc1S(=O)(=O)Nc1ccccc1Cl,inactive
12,COc1ccc(NS(=O)(=O)c2cc(NC(=O)CCc3ccc(OC)c(OC)c3)ccc2N2CCOCC2)cc1,inactive
13,CCOC(=O)c1c(NC(NC(C)=O)C(Cl)(Cl)Cl)sc(C(C)=O)c1C (stereo unspecified),inactive
14,OCc1ccnc2c(O)cccc12,inactive
15,CCOC(=O)/C(C#N)=C/c1ccc(OCC(=O)Nc2ccccc2)c(OC)c1,inactive
